Source: the supplement of paper PMC6897291
Where a name gives a salt, the structure may show the parent alone.

System: RIVA
Assay: growth inhibition by drug alone (1 - RLU/untreated control) (fraction); higher = stronger inhibition
Details: 177Lu-lilotomab satetraxetan 0 ug/ml
Method: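 RIVA (RI-1) ABC-DLBCL cells were pretreated or not for 18 h with 0.5 ug/ml 177Lu-lilotomab satetraxetan (600 MBq/mg), washed and seeded (3000 cells/well) on 384-well plates pre-printed with the Selleck Cambridge Cancer Compound library. Viability was read by RealTime-Glo luminescence on days 3-6 after seeding. Effect = 1 - RLU/mean RLU of the 48 untreated no-drug control wells per plate; Bliss score = (M-E)/(1-Fa).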

SMILES | growth inhibition by drug alone (10 nM, time (day): 3) | growth inhibition by drug alone (10 nM, time (day): 4) | growth inhibition by drug alone (10 nM, time (day): 5) | growth inhibition by drug alone (10 nM, time (day): 6) | growth inhibition by drug alone (100 nM, time (day): 3) | growth inhibition by drug alone (100 nM, time (day): 4) | growth inhibition by drug alone (100 nM, time (day): 5) | growth inhibition by drug alone (100 nM, time (day): 6)
Cc1c(CCOc2ccc(C(=O)O)cc2)c2cc(Cl)ccc2n1C(c1ccccc1)c1ccccc1 | -0.14 | -0.201 | -0.294 | -0.473 | -0.448 | -0.454 | -0.564 | -0.758
COC(=O)C1=C(C)NC(C)=C(C(=O)OCCCN2CCC(c3ccccc3)(c3ccccc3)CC2)[C@H]1c1cccc([N+](=O)[O-])c1 [S-(+)-Niguldipine hydrochloride] | 0.00175 | -0.0387 | -0.0555 | -0.128 | -0.336 | -0.283 | -0.288 | -0.329
O=c1[nH]nc(Sc2ncc([N+](=O)[O-])s2)n1-c1ccc2c(c1)OCCO2 | 0.00609 | -0.0273 | -0.0872 | -0.35 | -0.0796 | -0.0567 | -0.0833 | -0.162
COc1ccc(C2=N[C@@H](c3ccc(Cl)cc3)[C@@H](c3ccc(Cl)cc3)N2C(=O)N2CCNC(=O)C2)c(OC(C)C)c1 [Nutlin-3] | -0.198 | -0.261 | -0.371 | -0.533 | -0.567 | -0.492 | -0.511 | -0.69
CC[C@H]1OC(=O)[C@H](C)[C@@H](O[C@H]2C[C@@](C)(OC)[C@@H](O)[C@H](C)O2)[C@H](C)[C@@H](O[C@@H]2O[C@H](C)C[C@H](N(C)C)[C@H]2O)[C@](C)(O)C[C@@H](C)CN(C)[C@H](C)[C@@H](O)[C@]1(C)O [Azithromycin (Zithromax)] | 0.16 | 0.206 | 0.16 | 0.0424 | 0.0514 | 0.129 | 0.0797 | -0.0131
